The source of these data is PubChem BioAssay AID2322 (Broad Institute, 2010).

About 120 (0.44%) of roughly 27,000 compounds were called active. The entries come from a sample that favours actives as a whole. Unmarked numbers belong to inactive results. Rule as the data show it: active = inhibition above about 20%; inconclusive = no clear call, values can overlap the other calls; inactive = below that.

Chain of Serine/threonine-protein kinase 33 (Homo sapiens) (Q9BYT3 whole entry, looked up): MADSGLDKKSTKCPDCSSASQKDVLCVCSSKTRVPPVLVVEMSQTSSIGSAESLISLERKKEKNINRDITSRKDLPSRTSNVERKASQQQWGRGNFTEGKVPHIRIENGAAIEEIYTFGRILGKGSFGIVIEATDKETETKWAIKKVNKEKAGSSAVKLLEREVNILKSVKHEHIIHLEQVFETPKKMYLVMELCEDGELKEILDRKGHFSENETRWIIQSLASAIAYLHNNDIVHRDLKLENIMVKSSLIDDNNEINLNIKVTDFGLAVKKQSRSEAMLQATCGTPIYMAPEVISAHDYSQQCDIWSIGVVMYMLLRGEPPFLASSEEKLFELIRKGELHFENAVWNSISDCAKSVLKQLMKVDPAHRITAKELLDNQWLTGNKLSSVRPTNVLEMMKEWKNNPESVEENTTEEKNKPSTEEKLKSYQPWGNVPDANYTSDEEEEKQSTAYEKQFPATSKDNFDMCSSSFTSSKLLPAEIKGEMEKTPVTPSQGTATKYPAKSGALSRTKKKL

This experiment concerns the target Serine/threonine-protein kinase 33 (Homo sapiens) (UniProt Q9BYT3). Kind of experiment: STK33 kinase inhibitors, primary screen, biochemical, luminescence, ADP-Glo, MBP substrate (AID 2322). As to conditions: at 12.5 µM, hits give high values. Background: In ADP-Glo the light output rises with the ADP produced.
In general, inhibition refers to the relative decrease from the control value, in per cent. For `C[C@H](CO)N1C[C@H](C)[C@H](CN(C)C)Oc2ncc(/C=C/c3ccccc3)cc2C1=O`, the inhibition was -3.66%. Under `O=C(c1ccc(NCc2cccnc2)c([N+](=O)[O-])c1)N1CCCCC1` stands 2.99%. Under `Cc1ccc(-c2nnc(SCC(=O)Nc3ccccc3OC(F)F)o2)cc1` stands 2.8%; under `CN(CC(=O)Nc1ccc(C#N)cc1)S(=O)(=O)c1ccc(Cl)cc1`, 4.42%.

Take `C[C@H]1CN([C@@H](C)CO)C(=O)CCCn2nncc2CO[C@@H]1CN(C)S(=O)(=O)c1cccc(C#N)c1`: the inhibition is 4.45%. Under `O=C(CSc1nnc(-c2ccncc2)n1-c1ccccc1)Nc1ccc(OC(F)(F)F)cc1` stands 1.66%. `Cc1nnc2sc(-c3cccc(NC(=O)C(C)Oc4ccc(Cl)cc4Cl)c3)nn12` (stereo not drawn): the inhibition is 1.75%. Turning to `COC(=O)Nc1ccc(S(=O)(=O)N2CCCC(C(=O)Nc3ccc(N(C)C)cc3)C2)cc1` (stereo not drawn), the inhibition is -2.4%. Under `O=C(CSc1nnc(-c2ccccc2Cl)n1-c1ccccc1)Nc1ccc([N+](=O)[O-])cc1` stands 1.7%. In the case of `O=C(CSc1nc2sc3c(c2c(=O)[nH]1)CCC3)Nc1ccccc1C(F)(F)F` it was -3.77%. Take `O=C(CSc1nc2ccccc2s1)c1cc2ccccc2oc1=O`: the inhibition was -1.09%.

Regarding `Cc1ccnc(NC(c2cccc(Br)c2)c2ccc3ccc(C)nc3c2O)c1` (stereo not drawn), the inhibition was -1.5%. Under `C[C@@H]1CN([C@H](C)CO)C(=O)c2cc(NC(=O)Nc3ccc4c(c3)OCO4)ccc2O[C@H]1CN(C)Cc1ccc(-c2ccccc2)cc1` stands 0.655%; under `Cc1ccc(-c2nc(S(=O)(=O)c3ccc(Br)cc3)c(SCC(N)=O)o2)cc1`, 4.38%; under `CC(C)CN1C(=O)[C@@]2(Cc3ccccc31)c1ccccc1C(=O)N(C1CCCCC1)[C@H]2c1ccc(CO)cc1`, -0.707%. In the case of `O=C(NCCN1CCOCC1)C(=O)NCC1COc2ccccc2O1` (stereo not drawn) it was 2.08%; in that of `NCCCC[C@@H]1NC(=O)[C@@H]2C[C@H](C(=O)NCc3ccc(F)cc3)[C@H](c3ccc(O)cc3)N2C1=O`, -1.29%; in that of `C[C@@H]1CN([C@H](C)CO)C(=O)Cc2cc(NC(=O)CCCN(C)C)ccc2O[C@H]1CN(C)S(=O)(=O)c1cccs1`, -0.927%.

On to `Cc1ccc2nc(-c3ccc(Cl)c(NC(=O)COc4ccc(Br)cc4)c3)oc2c1`, for which the inhibition is 0.49%. In the case of `COc1cccc(NC(=O)CCC(=O)O)c1` it was -2.64%; in that of `COC(=O)c1sccc1NC(=O)COc1cc(C)ccc1Cl`, 6.51%. Under `Cc1noc(C)c1NC(=O)Nc1ccc2c(c1)C(=O)N([C@H](C)CO)C[C@H](C)[C@@H](CN(C)C(=O)Nc1ccc(C(F)(F)F)cc1)O2` stands 3.9%; under `CC(=O)Nc1ccc(S(=O)(=O)NC2(C(F)(F)F)C(=O)N(Cc3ccc(F)cc3)C3=C2C(=O)CC(C)(C)C3)cc1` (stereo not drawn), -0.346%; under `CN(CC(=O)Nc1c(F)cccc1F)S(=O)(=O)c1ccc(Cl)cc1`, 0.176%. In the case of `COc1ccc(C)cc1S(=O)(=O)N1CCCC(C(=O)Nc2ccccc2C(F)(F)F)C1` (stereo not drawn) it was 1.43%.

As for `CN(CC(=O)Nc1ccc(F)cc1)S(=O)(=O)c1ccccc1`, the inhibition is -1.62%. For `O=C(CCn1nc(-c2ccc(Cl)cc2)c2ccccc2c1=O)Nc1ccc(Br)cc1`, the inhibition was -3.22%. Under `COc1ccc(NC(=O)O[C@@H](c2ccc(OCCO)cc2)[C@@H](C)CCO)cc1` stands 0.388%; under `C(=C\c1nn2c(C3COc4ccccc4O3)nnc2s1)/c1ccccc1` (stereo not drawn), -1.1%; under `C[C@@H]1CN([C@@H](C)CO)C(=O)Cc2cc(NC(=O)C3CCCCC3)ccc2O[C@@H]1CN(C)Cc1ccncc1`, 0.459%. With `COc1c(O)cc2oc(-c3ccc(O)c(O)c3)cc(=O)c2c1O`, the inhibition is 39.8% (active). As to `O=C(COc1ccc2c(=O)c(-c3ccccc3)coc2c1)Nc1ccc(F)cc1`, the inhibition is 1.18%. In the case of `CCc1cc(C(=O)OC)c(NC(=O)CC2Sc3ccc(C(F)(F)F)cc3NC2=O)s1` (stereo not drawn) it was 26.1% (active); in that of `Cc1cc(Cl)ccc1NC(=O)CN(c1ccc(Cl)c(Cl)c1)S(C)(=O)=O`, -1.61%. Under `C[C@H]1CN([C@@H](C)CO)C(=O)CCCn2nncc2CO[C@H]1CN(C)Cc1ccc2c(c1)OCO2` stands 5.15%. In the case of `COC(=O)c1cc(NC(=O)Cc2ccccc2[N+](=O)[O-])ccc1Cl` it was 1.83%; in that of `C[C@@H]1CCCCO[C@H](CN(C)C(=O)NC2CCCCC2)[C@@H](C)CN([C@H](C)CO)C(=O)c2cc(NS(=O)(=O)c3ccc(F)cc3)ccc2O1`, -0.501%. On to `Cc1noc(C)c1NC(=O)Nc1ccc2c(c1)C(=O)N([C@H](C)CO)C[C@H](C)[C@@H](CN(C)Cc1ccc3c(c1)OCO3)OCCCC[C@@H](C)O2`, for which the inhibition was -1.44%. Under `O=C(CC(NC1CCCC1)C(=O)O)Nc1cccc(Cl)c1` (stereo not drawn) stands -4.61%. Regarding `COc1ccc(NC(=O)COc2cc(C)c(Br)c(C)c2)c([N+](=O)[O-])c1`, the inhibition was -1.64%. Under `CCc1cc(Br)cc(C)c1NC(=O)CSc1nnc(-c2ccc(Cl)cc2)n1C` stands 3.71%; under `CCOc1ccccc1NC(=O)C1C(C(=O)O)C2C=CC1C21CC1` (stereo not drawn), -4.9%. In the case of `CCc1cc(C(=O)OC)c(NC(=S)Nc2ccc(OC)cc2[N+](=O)[O-])s1` it was 2.32%; in that of `COc1ccccc1NC(=O)c1c(NC(=O)c2cccnc2)sc(C)c1C`, 4.55%; in that of `O=C(CSc1nc2c(c(C(F)(F)F)n1)CCCC2)N1c2ccccc2Sc2ccccc21`, 2.75%. Under `CCOC(=O)c1c(NC(=O)C2(C)Cc3ccccc3C(=O)O2)sc2c1CCCC2` (stereo not drawn) stands 0.582%. As to `N#Cc1c(NC(=O)C2CC(Cl)=CCC2C(=O)O)sc2c1CCC2` (stereo not drawn), the inhibition is -3.84%. On to `Cc1ccc(N(C(C)C(=O)Nc2ccc(F)c(Cl)c2)S(C)(=O)=O)cc1C` (stereo not drawn), for which the inhibition was -3.25%. Under `CN(CC(=O)Nc1ccccc1C#N)S(=O)(=O)c1ccc2ccccc2c1` stands 1.4%; under `CS(=O)(=O)N(CC(=O)Nc1ccc2ccccc2c1)c1cc(Cl)c(Cl)cc1Cl`, 0.303%; under `Cc1ccc(NC(=O)CSc2ncnc3sc(C)c(C)c23)cc1`, 5.19%. For `C[C@H]1CN([C@@H](C)CO)C(=O)c2cc(NC(=O)CCN3CCOCC3)ccc2O[C@@H]1CN(C)C(=O)Nc1ccc(C(F)(F)F)cc1`, the inhibition was -0.787%. For the molecule `CC(C)c1ccc(OCC(O)Cn2cnc3ccccc32)cc1` (stereo not drawn), the inhibition was 0.565%.

Consider `O=[N+]([O-])c1cccc(NC(=S)Nc2nn(Cc3ccc(Cl)cc3Cl)cc2Cl)c1`, for which the inhibition is 1%. Under `O=C(COc1ccc2ccccc2c1Br)NCCN1CCOCC1` stands 0.329%; under `COc1cccc(-c2cnc3c(c2)C(=O)N([C@H](C)CO)C[C@H](C)[C@H](CN(C)Cc2ccncc2)O3)c1`, -1.09%. In the case of `Cc1ccc(-c2nc3cc(NC(=O)COc4ccc([N+](=O)[O-])cc4)ccc3o2)cc1C` it was 0.362%; in that of `Cc1ccc(OCC(=O)Nc2cccc(NC(=O)c3ccco3)c2)cc1C`, 3.45%; in that of `CC1(C)CC[C@]2(C(=O)O)CC[C@]3(C)C(=CCC4[C@@]5(C)CC[C@H](OC6O[C@H](CO)[C@@H](O)[C@H](O[C@@H]7O[C@H](CO)[C@@H](O)[C@H](O)[C@H]7O)[C@H]6O)C(C)(C)C5CC[C@]43C)[C@@H]2C1` (stereo partly drawn), -3.3%. In the case of `CCn1c(SCC(=O)Nc2cc(Cl)c(Cl)cc2Cl)nnc1-c1cc(Br)ccc1O` it was -2.32%; in that of `O=C(CSc1nnc(-c2ccccc2)n1-c1ccc(Cl)cc1)Nc1ccc(Cl)cc1`, -3.34%.

For `C=CCN1C(=O)[C@]2(O[C@H](CCn3cc(CCO)nn3)[C@@H]([Si](C)(C)c3ccc(OC)cc3)[C@@H]2C)c2cc(N3CCOC3=O)ccc21`, the inhibition was -0.0517%.

For `COc1ccc(N(CC(=O)Nc2cccnc2)S(C)(=O)=O)c(OC)c1`, the inhibition was 1.05%.

In the case of `O=C(Oc1ccccc1)c1cccc(COC(=O)c2cc3ccccc3oc2=O)c1`, the inhibition is -1.52%. As to `COC(=O)c1cc(OC)c(OC)cc1NC(=O)COc1ccc(Cl)cc1`, the inhibition is -1.45%. In the case of `Cc1ccc(NC(=O)COc2ccccc2C)c([N+](=O)[O-])c1` it was 0.544%; in that of `COc1ccccc1NC(=O)CCC(=O)c1ccc(C)cc1`, 0.187%; in that of `CCCC(O)C#Cc1cnc2c(c1)C(=O)N([C@H](C)CO)C[C@H](C)[C@H](CN(C)S(=O)(=O)c1ccc(C#N)cc1)O2` (stereo partly drawn), 2.14%.

Take `C[C@@H]1CN([C@@H](C)CO)C(=O)CCCn2cc(nn2)CO[C@@H]1CN(C)S(=O)(=O)c1ccccc1C#N`: the inhibition is -7.04%.

With `COC(=O)c1ccc(NC(=O)CSc2nc(-c3ccccc3)c(-c3ccccc3)[nH]2)cc1`, the inhibition was 0.633%.

Turning to `O=C(CCn1cnc2ccccc2c1=O)Nc1cccc(C(F)(F)F)c1`, the inhibition was -2.03%. Take `COc1cc2c(cc1NC(=O)C1CCC(=O)N1S(=O)(=O)c1ccc(C)cc1)oc1ccccc12` (stereo not drawn): the inhibition is -1.01%. `Cc1cccc(C)c1NC(=O)CSc1nc(O)cc(=O)[nH]1`: the inhibition is -1.7%. In the case of `CCOC(=O)c1c(NC(=O)CSc2ncn[nH]2)sc2c1CCC2` it was 3.47%; in that of `O=C(Cn1ccc([N+](=O)[O-])n1)NCc1cccs1`, 4.56%; in that of `COc1cc(OC)c(NC(=O)CSc2nnc(-c3ccncc3)n2-c2ccccc2)cc1Cl`, -1.55%.

As for `C[C@H]1CN([C@@H](C)CO)C(=O)c2cc(NC(=O)Cn3cnnn3)ccc2O[C@H]1CN(C)S(C)(=O)=O`, the inhibition is -0.963%. Under `CCN(CC)C(=O)c1ccc(O)c(OC)c1` stands 1.6%.
